# According to the supplement of paper PMC3334620:
# The full ranking holds about 33,000 sequences; the median of “E-score (-0.5 to 0.5)” is about -0.016, and the highest 2% start at about 0.31. What follows is part of a selection rich in the highest values, with near analogues and random picks from the rest.
# Target: Cst6 (UniProt P40535)
# Assay: PBM E-score (8-mer binding enrichment) (E-score (-0.5 to 0.5)); higher = stronger / more preferred TF binding
# Settings: protein concentration: 200 nM; construct: GST-DNA-binding domain
# In short: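 PURExpress in vitro transcription/translation supplied GST-tagged yeast transcription factors, either full-length or DNA-binding domain. Applied at about 100-200 nM to universal all-10-mer Agilent arrays double-stranded by primer extension, the bound protein was detected with fluorescent anti-GST. E-scores, modified Wilcoxon-Mann-Whitney statistics, were given by the Universal PBM Analysis Suite to ungapped eight-base words pooled with their reverse complements after masliner normalisation.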
# Sequence of UniProt P40535 (P40535 whole entry): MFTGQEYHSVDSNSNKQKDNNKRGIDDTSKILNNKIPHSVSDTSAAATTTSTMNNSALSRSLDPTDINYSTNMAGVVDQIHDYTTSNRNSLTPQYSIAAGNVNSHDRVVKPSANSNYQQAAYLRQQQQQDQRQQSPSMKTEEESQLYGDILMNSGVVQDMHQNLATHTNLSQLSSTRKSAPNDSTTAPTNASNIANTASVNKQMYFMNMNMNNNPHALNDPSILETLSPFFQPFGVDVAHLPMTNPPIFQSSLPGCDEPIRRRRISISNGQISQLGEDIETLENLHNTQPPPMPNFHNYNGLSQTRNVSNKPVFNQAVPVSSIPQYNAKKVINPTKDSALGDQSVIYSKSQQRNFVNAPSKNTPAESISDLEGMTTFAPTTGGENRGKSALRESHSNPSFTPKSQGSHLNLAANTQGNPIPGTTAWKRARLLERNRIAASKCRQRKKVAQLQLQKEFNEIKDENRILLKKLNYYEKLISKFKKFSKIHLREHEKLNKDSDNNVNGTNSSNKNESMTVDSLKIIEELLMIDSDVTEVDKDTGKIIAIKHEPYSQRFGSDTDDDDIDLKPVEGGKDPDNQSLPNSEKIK
row,Sequence,PBM E-score
1,GAATGTGC,0.07
2,AAGATGAT,0.229
3,CTATGTCA,0.392
4,CTAGTGCC,-0.125
5,AACGTAAC,0.329
6,ATAAGAAC,0.248
7,ACTCGTCT,-0.018
8,ACATGGGT,0.00268
9,AATTGCGC,0.309
10,TGTCGTAA,0.303
11,ATGCCTCA,0.11
12,ACATCACC,0.417
13,ACTCGTGC,-0.103
14,AAGCGTGA,0.141
15,GACTTGAA,-0.171
16,GCCGATAC,-0.136
17,ACTATTGA,0.202
18,AATATTAT,0.242
19,GTGACGAA,0.454
20,CTGCTTAC,0.00293
21,GGACGAAC,-0.0196
22,GATCGTCA,0.294
23,TAATGAAA,0.261
24,GGTCATAC,0.151
25,CTCACCGA,0.048

row,Sequence,PBM E-score
1,AAACGTCC,-0.0706
2,CATTACGA,0.205
3,GCGAAAAA,0.197
4,GGTGGAGA,-0.338
5,ATCCCTCG,-0.263
6,CTTGTTAC,0.0412
7,TCCGTAAA,-0.0237
8,AACTGCCG,0.114
9,ACCGCAGG,-0.104
10,ACGACAGA,-0.00441
11,AGCCGATA,-0.0664
12,TAGGCAGA,0.0434
13,AGCAAGCA,-0.252
14,CCTCATAA,0.199
15,ATTATATC,0.327
16,GAGACCCC,-0.279
17,AGCCCCAA,-0.281
18,ATCTTTAC,0.162
19,ATTCTGCC,0.124
20,AATTAAAA,0.187
21,CAAAATTA,0.233
22,TATAGTAA,0.161
23,CTCACCAA,0.102
24,ACATCAGT,0.218
25,CGACTAAC,-0.0525

row,Sequence,PBM E-score
1,ACACGTAA,0.366
2,AATTTTAA,0.25
3,ACGTTACC,0.179
4,ATTACGCA,0.398
5,CAATTAGG,0.0223
6,CGTATTTA,0.358
7,CTCATCGC,-0.0477
8,GCGACGCA,0.0151
9,CTGAGGTA,0.0121
10,CATATTAC,0.261
11,ATCAAGTC,0.0221
12,CGATGAGA,-0.048
13,CGTAGATC,0.143
14,AATTACAG,0.15
15,CTCCTGGC,-0.195
16,ATGCCGCG,0.233
17,ATCATTGA,0.306
18,ATGACCTG,0.0198
19,GATGTCAA,0.245
20,AGGTCACC,0.0958
21,AGGTGACA,0.278
22,GGCCTGAA,-0.122
23,ACGTACGG,0.149
24,AGTATGAT,0.235
25,CGTCATGA,0.461

row,Sequence,PBM E-score
1,ATGATCAT,0.198
2,CACGGCAC,0.356
3,ACTGACGG,0.105
4,ATTATATA,0.239
5,AGAACGTC,0.142
6,CCAAACTC,-0.0716
7,ACAATGGG,0.0198
8,AGGGCACC,-0.282
9,AATAAACG,0.157
10,AGAGTACC,-0.135
11,TCATTAAA,0.352
12,AGACGGCG,0.305
13,GAGGAGGA,-0.288
14,ACACACCT,0.0393
15,CATCGTCA,0.372
16,CTGACGAA,0.29
17,ACAACCAT,0.325
18,TATTAATA,0.0736
19,GATGCACC,-0.163
20,CCGAGGCG,0.0158
21,ACGGCGCT,0.251
22,ACGACGCA,0.145
23,ACTCTGGA,0.109
24,TGACAACA,0.346
25,CGCGCCGC,0.326

row,Sequence,PBM E-score
1,CCATTGCC,0.0353
2,CATTGACA,0.0835
3,CTTCCTCC,-0.235
4,GACGTGAC,0.394
5,GTAATCAC,0.225
6,GGAGATCA,-0.0624
7,ACAATTAA,0.319
8,GTCGTCAC,0.425
9,CCACGTCA,0.472
10,CGTCGCCA,-0.0999
11,AACAAGAA,0.237
12,GCGGCAGC,-0.104
13,TGTAATAA,0.329
14,ACGTTAGG,0.112
15,CCAATAAC,0.135
16,CTCACATC,0.0865
17,ATGTAAGA,0.339
18,CGTAATAG,0.318
19,GGTCACTA,0.0296
20,CGGCGCGC,0.242
21,CATGAGGG,-0.142
22,ACGTCGAA,0.112
23,ATTGACGC,0.265
24,CACTTACG,0.351
25,AAGCCGTA,0.173

row,Sequence,PBM E-score
1,TCCCTCGA,-0.205
2,CTGGTGTC,-0.119
3,AATTAATT,0.311
4,AGGCGTGG,-0.196
5,GAAAAGCA,-0.0869
6,GACACTAC,0.0584
7,ACACGTCA,0.481
8,TAATTTAA,0.287
9,ACGGCGGC,0.156
10,ACGGATTC,0.0332
11,GCGGCACC,0.311
12,TCGTATAA,0.145
13,AGCTGACT,-0.0426
14,AATTATCC,0.188
15,AAGTAAGC,0.0657
16,CATCACCA,0.372
17,ACGAACAC,0.138
18,CATTGCGC,0.0683
19,ATGCCGTG,0.283
20,CGATGTAA,0.117
21,CATTTCAA,0.222
22,ACCTCCGT,-0.0629
23,GGTGACGA,0.463
24,CACAGATG,0.0492
25,GCATGTCA,0.287

row,Sequence,PBM E-score
1,TCAGCTGA,0.152
2,ACGTATAT,0.237
3,TTAGGCAA,-0.00879
4,AATTACAT,0.318
5,CGAAGTTA,0.11
6,CTCATTAC,0.25
7,GCGCTCAA,-0.165
8,GATAGTAA,0.14
9,CACTGACC,-0.133
10,GCGGCGCC,0.376
11,ACGTAAAC,0.31
12,CGGCGCCG,0.384
13,GATACGGC,0.139
14,CTGATGAA,0.0772
15,AATTTTAC,0.326
16,AGCGGCAC,0.123
17,CTCAGTAC,-0.0935
18,AATCATGG,0.0769
19,CGATGCAA,-0.0639
20,AAAAATTA,0.333
21,GGGCGGGA,-0.0359
22,CCGGCTCG,-0.128
23,CATTGTCC,-0.0804
24,AAACTGAT,0.0925
25,GTTTTATA,0.122

row,Sequence,PBM E-score
1,CTGACCTA,-0.0164
2,CCACTTCA,-0.197
3,TACGTTAA,0.189
4,ATATACAT,0.16
5,AAGACGCC,-0.00396
6,TCGTTACA,0.0818
7,GAGATCGA,0.0615
8,AGTGACTC,0.0809
9,GCGCCGCA,0.38
10,ACGATTCT,0.039
11,AATAATAG,0.209
12,CGGTCATC,0.085
13,GGTACACC,-0.287
14,AAGAGGAC,-0.249
15,ACGCCGCT,0.233
16,ATGTGACA,0.151
17,AGGTAAAT,0.0678
18,GTCTAGAA,-0.0503
19,GTAGTGAC,0.332
20,GGAAAACC,-0.0924
21,CAGATACG,0.0888
22,CGGCACGC,0.0275
23,AGTGACCA,-0.105
24,GTGCGTAA,0.192
25,ACGATGTC,0.0231

row,Sequence,PBM E-score
1,CCATGGAA,-0.0645
2,TCGGCACA,-0.0165
3,CTTTAGAA,0.0739
4,AGCTTGGA,-0.274
5,GCGGTGAA,0.0906
6,GGGAGTCA,-0.153
7,ATCATTGG,0.194
8,AGCCGCAC,0.188
9,TTACATAA,0.433
10,GGACGTCC,-0.128
11,ACGCCGAC,0.0423
12,AACCTTCG,0.0222
13,ATACATAA,0.258
14,GGACCTAA,-0.105
15,ACTAGCCC,-0.0733
16,AAATGACC,0.102
17,CACGTAAG,0.292
18,CGATGACC,0.0541
19,CGATATAA,0.225
